Only some compounds are listed: those with a hit (about 8.7% of all), similar ones and a draw of the others.
G9a inh = qHTS Assay for Inhibitors of Histone Lysine Methyltransferase G9a; Potency, µM (highest dose often 102 µM), without a hit: at the highest dose activity, negative = inhibition, hits mostly inhibitors; 350,000 tested, 8.8% active; AID 504332, 2011; G9a H3K9 monomethylation, AlphaScreen, 2 h; also: % is scaled to controls: 0 for no effect and ±100 for the full control effect; nearly all actives have a fitted effect of over 75% in size
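AlphaScreen read-out: biotin-H3K9 peptide (500 nM) methylation by 20 nM enzyme with 20 uM SAM, 2 h at room temperature after 15 min compound preincubation; anti-monomethyl H3K9 antibody plus donor/acceptor beads, 10 min dark.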
Sfp PPTase inh = qHTS Assay for Inhibitors of Bacillus subtilis Sfp phosphopantetheinyl transferase (PPTase). 4'-phosphopantetheinyl transferase ffp (Bacillus subtilis), Q9F4F7. Biochemical Sfp PPTase activity, qHTS. Potency, µM, for inactives: largest response in the series, negative = inhibition, actives largely listed as inhibitors. 310,000 tested, 3.5% active;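 also: the enzyme is Sfp with the accession as filed and its product quenches rhodamine fluorescence; 0% = enzyme reaction without inhibitor and -100% = no enzyme wells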
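Compounds were incubated with enzyme (final 15 nM) for 15 min at room temperature before substrate addition started the reaction. Fluorescence at 525 nm excitation, 598 nm emission was recorded immediately and after 30 minutes.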
HP1b chromo inh = HTS for Inhibitors of HP1-beta Chromodomain Interactions with Methylated Histone Tails; 390,000 tested, 0.56% active; AlphaScreen HP1-beta / biotin-H3K9me3 peptide binding; AID 540317, 2011; Potency, µM (titrated, usually from 114 µM), for the others: at the top dose activity change, negative = inhibition, hits mostly inhibitors; Chromobox protein homolog 1 (Homo sapiens), P83916; also: nearly all actives have a fitted effect of over 70% in size
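HP1-beta protein (50 nM final) preincubated 30 min at room temperature with biotinylated H3(1-18)K9me3 peptide (50 nM) in PBS pH 7.4, 0.01% Tween-20, then compound added for 30 min. AlphaScreen streptavidin donor/nickel chelate acceptor beads (10 ug/mL final), 30 min dark, luminescence read.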
JMJD2A Tudor inh = qHTS Assay for Inhibitors of JMJD2A-Tudor Domain | AlphaScreen JMJD2A-Tudor / H3K4me3 peptide binding | 390,000 tested, 4.4% active | Lysine-specific demethylase 4A (Homo sapiens), O75164 | Potency, µM (top dose mostly 114 µM), for inactives: at the top dose activity change, negative = inhibition, actives largely listed as inhibitors; also: % is scaled to controls: 0 for no effect and ±100 for the full control effect; nearly all actives have a fitted effect of over 50% in size
BAZ2B block = qHTS Assay for Inhibitors of BAZ2B. Bromodomain adjacent to zinc finger domain protein 2B (Homo sapiens), Q9UIF8. AlphaScreen BAZ2B-H3K14Ac peptide displacement. Potency, µM (series often up to 114 µM), for inactives: at the top dose activity change, negative = inhibition, hits mostly inhibitors. 360,000 tested, 4.4% active; also: % is scaled to controls: 0 for no effect and ±100 for the full control effect; nearly all actives have a fitted effect of over 60% in size
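AlphaScreen displacement: compounds (up to 110uM) incubated 30 min at room temperature with a preformed 50 nM BAZ2B/50 nM biotinylated H3K14Ac peptide complex in PBS pH 7.4 with Tween-20. Donor and acceptor beads at 10 ug/mL final added, 20 min light-protected before reading.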
ALOX12 inh = Primary qHTS assay for inhibitors of human arachidonate 12S-lipoxygenase (ALOX12): Round 2; AID 1671190, 2021; Potency, µM (titrated, usually from 108 µM), inactives show top-dose activity change, negative = inhibition, most hits filed as inhibitors; purified 12hLO, xylenol orange hydroperoxide absorbance; 580,000 tested, 1.1% active; also: % is scaled to controls: 0 for no effect and ±100 for the full control effect
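Purified human 12hLO (150 nM final) in 25 mM Hepes, 0.01% Triton X-100, pH 7.0 was preincubated 15 min at room temperature with compound. Then 40 uM arachidonic acid was added, 30 min. Hydroperoxide was read by Fe-XO absorbance ratio 573/405 nm.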
* = called active by the depositor; ? = inconclusive; . = no result shown; ! = a repeat was not active; [ ] = another dose, or the depositor's remark. Calls follow the shape of the dose curve; as a rule, active = well fitted curve in the direction sought with a large enough effect; inconclusive = small, poorly fitted or top-dose-only effect, or another doubt; inactive = no such curve, though single readings can be large; an effect the other way counts as inactive or inconclusive. Potency is read from the fitted curve at half-maximal effect.

SMILES	G9a inh	Sfp PPTase inh	HP1b chromo inh	JMJD2A Tudor inh	BAZ2B block	ALOX12 inh
O=C1c2ccccc2NC(c2cccc(F)c2)N1Cc1ccco1 (stereo unspecified)	?	-19.4%	12.5%	-24.5%	56.2µM*	?
CCOc1ccc(NC(=O)COc2cccc(-c3nnc4n3CCCC4)c2)cc1	.	.	.	.	.	28.3%
CC(Sc1nc(C(C)(C)C)cc(-c2ccccc2)c1C#N)C(=O)Nc1ccccc1 (stereo unspecified)	7.94µM*	14.1µM*	?	-0.7%[57.1 µM]	7.6%	?
Nc1nc(Nc2ccccc2F)sc1C(=O)c1ccccc1	10.5%[0.501 µM]	-10.2%	-12.5%	?	44.7µM*	-11.5%
Clc1ccc(Nc2nc(NCC3CCCO3)nc3c2cnn3-c2ccccc2)cc1 (stereo unspecified)	.	.	.	.	.	0.1%
Nc1nc(CNC(c2ccccc2)c2ccccc2)nc(Nc2ccccc2)n1	.	.	.	.	.	2.2%
CO[C@H]1C([C@@]2(C)O[C@@H]2CC=C(C)C)[C@]2(CC[C@H]1OC(=O)/C=C/C=C/C=C/C=C/C(=O)O)CO2 (stereo partly specified)	22.4µM*	39.8µM*	.	.	.	.
O=C(O)c1cccc(-n2cccc2/C=C2/NC(=O)N(Cc3ccccc3F)C2=O)c1	44.7µM*	50.1µM*	-25.7%	-16.5%[11.4 µM]	50.1µM*	?
S=c1[nH]nc(Cc2cccc3ccccc23)o1	2.24µM*	12.0%	19.5%	79.4µM*	-24.7%	?
Cc1oc(/C=N/NS(=O)(=O)c2ccccc2)cc1Br	15.8µM*	-4.7%	6.4%	-23.6%	-35.0%	3.5%
Cn1c2[n+](c3ccc(Cl)cc3c1=O)Cc1ccccc1-2	28.2µM*	-16.0%	45.0%	-14.6%	-6.0%	?
COc1cc(NC(=O)CSc2ncc(-c3ccc(F)cc3)o2)cc(OC)c1	.	.	.	.	.	-14.0%
COc1cccc(C2=CC(c3cc(OC)ccc3OC)n3nnnc3N2)c1 (stereo unspecified)	?	-7.5%	28.1%	-13.6%	1.3%	?
O=C(O)CCc1ccc(-c2ccccc2)n1NC(=O)c1ccco1	?	-19.9%	15.6%	-17.8%	-2.4%	?
CC(=O)N=c1c(C#N)cc2c(=O)n3cccc(C)c3nc2n1Cc1ccco1	?	-21.3%	40.0%	-16.9%	-37.4%	0.0%
Cc1csc(N/N=C\c2cccnc2)n1	44.7µM*	56.2µM*	8.8%	-14.3%[11.4 µM]	.	-22.4%
CCNC(=O)N1CCCCCC1CN1CCCC1 (stereo unspecified)	.	.	.	.	.	133.9%
O=c1cc(-c2ccc([N+](=O)[O-])cc2)nc2cc(-c3ccc(F)cc3)[nH]n12	-7.6%[59 µM]	44.7µM*	-4.9%	-29.1%	2.6%	20µM*
CCOC(=S)SCc1cn2cccc(C)c2n1	31.6µM*	?	48.3%	-5.5%	-19.7%	-2.7%
Cc1cc(NC(=O)c2nc3ccccc3nc2NCc2ccccc2)ccc1Br	.	.	.	.	.	-9.0%
O=C(C1CC1)N1CCC(C(O)(c2ccccc2)c2ccccc2)CC1	-21.4%[59 µM]	7.9%	17.2%	27.8%	-2.9%	-13.4%
COc1ccc(OC)c(C2C(C(=O)c3ccco3)=C(O)C(=O)N2CCN2CCOCC2)c1 (stereo unspecified)	.	11.2%	.	.	?	?
COc1ccccc1N1C(=O)C2C(c3ccccc3F)NN(C(=O)c3ccc(C)cc3)C2C1=O (stereo unspecified)	20µM*	?	35.1%	-16.4%	-3.3%	6.7%[57.4 µM]
CCOc1ccc(-c2csc(NNC3=NCCCCC3)n2)cc1	7.94µM*	10µM*	?	-7.5%[11.4 µM]	50.1µM*	?

High-throughput results from PubChem.
